Results taken from PMC5540273 (PLoS ONE, 2017).

Assays:
Settings in all cases: concentration: 1 μM, replicates: in singlicate; n = 1
PKN1 = test system: PKN1
PKN2 = test system: PKN2
PLK1 = test system: PLK1
PLK2 = test system: PLK2
PLK3 = test system: PLK3
PLK4 = test system: PLK4
PRKCD = test system: PRKCD
PRKCE = test system: PRKCE
PRKCH = test system: PRKCH
PRKCI = test system: PRKCI
PRKCQ = test system: PRKCQ
PRKD1 = test system: PRKD1
PRKD2 = test system: PRKD2
PRKD3 = test system: PRKD3
PRKG1 = test system: PRKG1
PRKG2 = test system: PRKG2
PRKR = test system: T1, PRKR
T1 construct: gene EIF2AK2

PRKX = test system: PRKX
PRP4 = test system: PRP4
PYK2 = test system: T2, PYK2
T2 construct: gene PTK2B
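Further: KINOMEscan kinase panel screen.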

Row | Structure (SMILES) | %Inh (PKN1) | %Inh (PKN2) | %Inh (PLK1) | %Inh (PLK2) | %Inh (PLK3) | %Inh (PLK4) | %Inh (PRKCD) | %Inh (PRKCE) | %Inh (PRKCH) | %Inh (PRKCI) | %Inh (PRKCQ) | %Inh (PRKD1) | %Inh (PRKD2) | %Inh (PRKD3) | %Inh (PRKG1) | %Inh (PRKG2) | %Inh (PRKR) | %Inh (PRKX) | %Inh (PRP4) | %Inh (PYK2)
1 | Cc1ccc(-c2cc(-c3c[nH]nc3-c3ccccn3)ccn2)cc1 [GW684088] | 0% | 0% | 0% | 0% | 0% | 0% | 0% | 16% | 0% | 12% | 1% | 68% | 62% | 69% | 0% | 16% | 24% | 21% | 27% | 16%
2 | O=C(Nc1n[nH]c2nc(-c3nccs3)c(Br)cc12)C1CCCC1 [SB-742609] | 0% | 0% | 0% | 0% | 0% | 0% | 5% | 0% | 2% | 12% | 4% | 0% | 0% | 0% | 2% | 0% | 5% | 0% | 13% | 9%
3 | CCn1c(-c2ccccn2)nc2cnccc21 [SB-736398] | 0% | 11% | 0% | 0% | 0% | 0% | 0% | 10% | 0% | 30% | 14% | 0% | 0% | 1% | 0% | 3% | 0% | 100% | 46% | 9%
4 | NC(=O)c1nnc2ccccc2c1N | 1% | 38% | 28% | 8% | 10% | 19% | 0% | 15% | 0% | 28% | 3% | 0% | 53% | 0% | 0% | 14% | 0% | 1% | 0% | 12%
5 | O=C(Nc1ccccc1)Nc1cccc(Oc2ccc3nccn3n2)c1 | 0% | 0% | 33% | 0% | 0% | 0% | 16% | 0% | 0% | 21% | 10% | 0% | 7% | 0% | 4% | 0% | 0% | 0% | 26% | 60%
6 | CC(C)(C)c1ccc(C(=O)Nc2cn3cc(Cl)ccc3n2)cc1 | 0% | 1% | 13% | 0% | 1% | 0% | 4% | 13% | 2% | 100% | 18% | 0% | 0% | 0% | 0% | 0% | 0% | 0% | 0% | 96.6%
7 | COc1ccc2nc(-c3cccc(C)n3)nc(Nc3ccncc3)c2c1 [GSK204919] | 3% | 0% | 0% | 0% | 0% | 0% | 0% | 0% | 30% | 31% | 44% | 92.4% | 98.8% | 100% | 8% | 0% | 0% | 7% | 8% | 9%
8 | COc1cccc(-c2cc(-c3c[nH]nc3-c3ccccn3)ccn2)c1 [GW680338] | 0% | 7% | 13% | 0% | 7% | 0% | 12% | 13% | 1% | 0% | 2% | 62% | 47% | 34% | 6% | 0% | 0% | 0% | 26% | 0%
9 | Cc1ccc(NC(=O)Nc2cc(C(C)(C)C)nn2-c2ccccc2)cc1 [GSK1014915] | 53% | 0% | 0% | 0% | 0% | 0% | 0% | 0% | 5% | 28% | 0% | 7% | 0% | 18% | 11% | 0% | 0% | 57% | 1% | 4%
10 | COc1cccc(NC(=O)NC2CCN(c3ccnc(Nc4ccc(F)cc4)n3)C2)c1 (centres unmarked) [GSK1379721] | 8% | 0% | 7% | 0% | 7% | 3% | 0% | 14% | 0% | 4% | 3% | 0% | 0% | 19% | 0% | 0% | 1% | 21% | 47% | 0%
